The structures appear in SMILES notation. Compounds without any hit were thinned out: in the full panel of roughly 83,000, 20% have a hit.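 Interpretation: 100, growth as untreated; towards 0, rising growth inhibition; 0, no net growth; 0 to -100, cell death. Compounds scoring below 10 were considered active.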 A number with no mark means an inactive call. Activity calls are given as the source filed them.

For the test, the system named is MOLT-4 leukemia. Nature of the test: NCI-60 one-dose screen, 48 h (100 = growth as untreated, 0 = no growth, -100 = all killed). The note with it: 10 µM.
Take `COc1cc2c3c(n(CCCNC(C)C)c(=O)c2cc1OC)-c1nc2c(cc1C3=O)OCO2`: the growth was -1.94% (active). With `COc1ccc2cc([C@H](C)C(=O)NCc3ccccc3)ccc2c1`, the growth is 47%. To `O=C(Cn1nc(-c2ccccc2)ccc1=O)NNC(=S)NC1CCCCC1` belongs 106%; to `CN1CCCN(Cc2ccc(C(=O)Nc3cccc(Nc4ccc5cc(O)ccc5n4)c3)cc2C(F)(F)F)CC1`, -6.61% (active); to `O=C1Nc2cc(Cl)ccc2/C1=C/c1cccc(OCc2ccccc2)c1`, 5.59% (active).

With `C/C(=C\CC/C=C(\C)CC/C=C(\C)CC[C@@H](O)C(C)(C)O)CC/C=C(\C)CC[C@@H](O)C(C)(C)O`, the growth is 0.465% (active). Consider `O=C(c1ccc([N+](=O)[O-])c([N+](=O)[O-])c1O)n1[nH]c(=O)c2ccccc2c1=O`, for which the growth is 36.3%. To `O=C(O)CCCCCCCCCCN1C(=O)/C(=C/c2cnc(-c3ccc(Cl)cc3)s2)SC1=S` belongs 19.7%. The figure for `O=C1Nc2ccc(F)cc2/C1=C/c1cccc(OCc2ccccc2)c1` is 1.81% (active); for `COc1ccc(C(=O)NC(=S)N2CCN(c3ncnc4c3cnn4-c3ccccc3)CC2)cc1` it is 58.2%; for `Cc1cc(=O)oc2cc(OCCCCOc3ccc(/C=C/C(=O)Nc4cccc(Cl)c4)cc3)ccc12` it is 80.6%. Turning to `COc1ccccc1C(=O)NNC(=O)CSc1nc2c(c(=O)[nH]1)CCCC2`, the growth is 105%. For `NC1=NC(c2ccccc2Cl)N=C(Nc2nn[nH]n2)N1` (centres undefined), the growth was 124%.

With `COc1ccc2nc(Cl)c(-c3cc(-c4ccccc4)nc(=O)[nH]3)cc2c1`, the growth was -11.4% (active).

For the origin of these results see PubChem BioAssay (NCI).
